KB-V1 cytotox: qHTS assay for MDR1-selective chemotherapeutics: Primary screen using the drug-selected MDR subline cells KB-V1; KB-V1 MDR cells viability, CellTiter-Glo, 72 h; Potency, µM (titrated, usually from 46.1 µM), usual class: cytotoxic; actives 3.4% (n = 400,000); further: nearly all actives have a fitted effect of over 60% in size
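Cells of the MDR subline KB-V1 are plated, dosed with compound at multiple concentrations, and incubated 72 h at 37 degrees C; CellTiter-Glo is then added and luminescence read after 10 min.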
MCF10A rerep: A quantitative high throughput screen for small molecules that induce DNA re-replication in MCF 10a normal breast cells | MCF 10A DNA re-replication, Hoechst nuclear intensity, 48 h | Potency, µM (titrated, usually from 46.1 µM), hits mostly activators | actives 2.9% (n = 350,000) | AID 624296, 2012; further: nearly all actives have a fitted effect of over 50% in size
KB-3-1 cytotox: qHTS assay for MDR1-selective chemotherapeutics: Primary screen using the parental adenocarcinoma cell KB-3-1; KB-3-1 viability, CellTiter-Glo ATP luminescence, 72 h; Potency, µM (titrated, usually from 46.1 µM), usual class: cytotoxic; actives 1.4% (n = 400,000); AID 1347075, 2019; further: nearly all actives have a fitted effect of over 60% in size
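KB-3-1 cells, DMEM (no phenol red) + 10% FBS; compound by pin transfer, 72 h, 37 °C. Readout: CellTiter-Glo luminescence after 10 min. Data normalized, curve-fitted.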
IL1B secr inh: qHTS for Inhibitors of Inflammasome Signaling: IL-1-beta AlphaLISA Primary Screen. THP-1 LPS/ATP IL-1B secretion, AlphaLISA, 16 h; active compounds read low. activity change, % at 57.5 µM. actives 4.7% (n = 360,000); in the data active means activity change below about -50%; inconclusive means mostly about -30% to -49%
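Secreted IL-1B measured by AlphaLISA bead assay after 16 h compound exposure of THP-1 cells; compounds (final up to 57.5 uM) added 1 h before LPS (250 ng/mL) and ATP (1.25 mM) stimulation; lower signal means less secretion.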
SW480 rereplic: A quantitative high throughput screen for small molecules that induce DNA re-replication in SW480 colon adenocarcinoma cells; SW480 DNA re-replication, Hoechst DNA content imaging, 48 h; Potency, µM (doses to about 46.1 µM), actives largely listed as activators; actives 1.8% (n = 340,000); AID 624297, 2012; further: nearly all actives have a fitted effect of over 55% in size
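Readout is total intensity of Hoechst-stained nuclei, excited at 405 nm and collected at 500-530 nm. Compound treatment lasted 48 hr at 37 C in 5% CO2 before staining.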
Of the large screens only hits and unclear results are named; the others gave an inactive call. Rows were chosen to be rich in hits. Some 9.9% of all compounds tested hit in one or more screens of this group. Unless noted, the call rests on the fitted dose curve; in most records, active means well fitted curve in the direction sought with a large enough effect; inconclusive means small, poorly fitted or top-dose-only effect, or another doubt; inactive means no such curve, though single readings can be large; an effect the other way counts as inactive or inconclusive.

O=C(COc1ccc2ccccc2c1)N1c2ccccc2Sc2ccccc21	KB-V1 cytotox inconclusive
COc1ccc(N(C(=O)c2ccco2)C(C(=O)NC2CCCCC2)c2cccs2)cc1OC (stereo not given)	none
NC(=O)c1c(NC(=O)CS(=O)(=O)c2ccc(Cl)cc2)sc2c1CCCCC2	none (no result: MCF10A rerep, IL1B secr inh, SW480 rereplic)
O=C1C(F)=CC(COC(c2ccccc2)(c2ccccc2)c2ccccc2)OC1n1cc(F)c(=O)[nH]c1=O (stereo not given)	KB-V1 cytotox inconclusive, MCF10A rerep 2.6µM, KB-3-1 cytotox inconclusive, IL1B secr inh -101, SW480 rereplic 7.3µM
Cn1ncc(Oc2ccc([N+](=O)[O-])cc2)c(Cl)c1=O	MCF10A rerep inconclusive, SW480 rereplic inconclusive (no result: IL1B secr inh)
CCOC(=O)c1c(C)[nH]c(C(=O)CN2C(=O)NC3(CCCC3)C2=O)c1C	none
CC(C)C(NC(=O)c1c(F)cccc1F)C(=O)OCN1C(=O)c2ccccc2C1=O (stereo not given)	none
Cc1cc(C(=O)CCl)c(C)n1CCc1ccc(Cl)cc1	KB-V1 cytotox inconclusive, MCF10A rerep 16.4µM, KB-3-1 cytotox inconclusive, IL1B secr inh -96.2, SW480 rereplic 5.17µM
CC(Sc1nc2ccccc2n1C)C(=O)NC(c1ccccc1)c1ccccc1 (stereo not given)	KB-V1 cytotox 8.2µM, MCF10A rerep inconclusive, SW480 rereplic inconclusive
Cc1ccc(NNC(=O)Nc2ccc(Cl)cc2)nn1	none
C/C(=N\NC(=O)c1cc(Br)ccc1O)c1ccccn1	MCF10A rerep inconclusive, IL1B secr inh -81, SW480 rereplic inconclusive
CN1CCN(/N=C/c2ccc(N(c3ccccc3)c3ccccc3)cc2)CC1	MCF10A rerep 16µM, IL1B secr inh -51
COc1ccc(-c2nnc(SCc3nnc(-c4ccccc4)o3)n2-c2ccccc2)cc1	KB-V1 cytotox inconclusive
CCOC(=O)N1CCN(S(=O)(=O)c2ccc(C(=O)Nc3sc4c(c3C(=O)OC)CCN(C)C4)cc2)CC1	KB-V1 cytotox inconclusive, MCF10A rerep inconclusive, KB-3-1 cytotox inconclusive, IL1B secr inh -100, SW480 rereplic inconclusive
COC(=O)c1nn(-c2ccc(OC)cc2)c(=O)c2c(N)sc(C)c12	SW480 rereplic 29µM
CCCCOc1ccc(N(CC(=O)NC2CCCCC2)C(=O)c2snc(C(N)=O)c2N)cc1	MCF10A rerep inconclusive, KB-3-1 cytotox inconclusive
O=C(c1ccncc1)c1ccc(N2CCN(C3CC(=O)N(Cc4ccccc4)C3=O)CC2)cc1 (stereo not given)	KB-V1 cytotox 16µM, MCF10A rerep inconclusive, KB-3-1 cytotox inconclusive
Cc1cc(F)ccc1S(=O)(=O)Nc1ccc(C(=O)N2CCCCC2)cc1	none
Cc1ccc(CS(=O)(=O)c2nc3c(c(N(C)C)n2)CCCC3)cc1	KB-V1 cytotox inconclusive, KB-3-1 cytotox inconclusive, IL1B secr inh -79
COC(=O)/C(C#N)=C/c1ccc(-c2ccc(S(N)(=O)=O)cc2)o1	IL1B secr inh -74.2
Cc1cc(C)n(CC(C)C(=O)O)n1 (stereo not given)	IL1B secr inh -78.9, SW480 rereplic inconclusive
Fc1ccc2nc(Nc3nc4c(F)cc(F)cc4s3)sc2c1	KB-V1 cytotox inconclusive, MCF10A rerep 15µM, KB-3-1 cytotox inconclusive, IL1B secr inh -61
CCCNC(=S)NC1CC2CCC(C1)N2Cc1ccccc1 (stereo not given)	none
CS(=O)(=O)N1CCN(c2ccc(NC(=O)c3ccc([N+](=O)[O-])o3)cc2)CC1	KB-V1 cytotox 18.4µM, MCF10A rerep 2.06µM, IL1B secr inh -96.8
CCC(=O)Nc1ccc(OCC2CCCO2)cc1 (stereo not given)	none
Nc1c(Br)cc(/C=C2\C=Cc3ccccc32)cc1Br	none (no result: MCF10A rerep, IL1B secr inh, SW480 rereplic)
O=C(N/N=C/c1cccc(F)c1)c1c(O)c2ccccc2[nH]c1=O	KB-V1 cytotox inconclusive, KB-3-1 cytotox inconclusive
Cc1c(O)ccc(/C=N/Nc2ncccc2[N+](=O)[O-])c1O	KB-V1 cytotox inconclusive, KB-3-1 cytotox inconclusive
Clc1ccc(C2=CSC3=NCCN23)c(Cl)c1	IL1B secr inh -51
C=CCN1C(c2cccc(C(F)(F)F)c2)=CS/C1=C(/C#N)c1nnc(N2CCOCC2)n1-c1ccccc1	KB-V1 cytotox 4.1µM, MCF10A rerep inconclusive, KB-3-1 cytotox inconclusive
O=C(Nc1ccccc1N1CCOCC1)c1ccc(Br)o1	KB-V1 cytotox inconclusive, MCF10A rerep inconclusive, KB-3-1 cytotox inconclusive
Cc1cccc(NC2=NCC(=O)N2Cc2cccs2)c1	none
O=[N+]([O-])c1ccc(N2CCN(c3ccccn3)CC2)c(Cl)c1	KB-V1 cytotox inconclusive, IL1B secr inh -59
O=C(O)c1ccccc1C(=O)NC1CCN(c2nccc(C(F)(F)F)n2)CC1	KB-V1 cytotox inconclusive
O=C(CCN1C(=O)/C(=C\c2ccccc2Cl)SC1=S)N1CCN(c2ccccc2)CC1	KB-V1 cytotox inconclusive, MCF10A rerep 6.5µM, KB-3-1 cytotox inconclusive, IL1B secr inh -107
Cc1ccccc1C(=O)NCCSc1ccccc1	none
CCOC(=S)SCC(=O)Nc1nc(C)c(C)s1	MCF10A rerep 18µM, KB-3-1 cytotox inconclusive
NC(=O)C1CCN(C(=O)Cc2ccsc2)CC1	none
Cc1ccc(NC(=O)CCN2CCN(C/C=C/c3ccccc3)CC2)cc1	MCF10A rerep inconclusive, IL1B secr inh inconclusive, SW480 rereplic inconclusive
CCc1ccc2[nH]c(=O)c(CN(Cc3ccccc3)Cc3nnnn3Cc3ccco3)cc2c1	KB-V1 cytotox inconclusive, KB-3-1 cytotox inconclusive, IL1B secr inh -54, SW480 rereplic inconclusive
CCCc1nnc(NC(=O)Cn2c(=O)sc3ccccc32)s1	KB-V1 cytotox 18µM
CCCOCCOC(=O)c1[nH]c2c(c1C)C(=O)CC(c1cc(OC)ccc1OC)C2 (stereo not given)	KB-V1 cytotox 5.8µM, MCF10A rerep inconclusive, KB-3-1 cytotox 5.8µM, IL1B secr inh -72, SW480 rereplic 3.7µM
CCOc1ccc(NC(=O)c2cc3ccccc3cc2O)cc1	MCF10A rerep 16µM
c1cncc(-c2nc(NCC3CCCO3)c3ccccc3n2)c1 (stereo not given)	KB-V1 cytotox inconclusive
Cc1ccc2c(=O)c(C(=O)c3ccccc3)cn(CC(=O)Nc3ccccc3C)c2n1	none (no result: MCF10A rerep, IL1B secr inh, SW480 rereplic)
N#CC1=C(SCC(=O)c2cc3ccccc3oc2=O)NC(=O)C(C#N)C12CCCC2 (stereo not given)	none
Ic1ccc(Nc2nc(NCCN3CCOCC3)nc(N3CCOCC3)n2)cc1	none (no result: MCF10A rerep, IL1B secr inh, SW480 rereplic)
CCOC(=O)N1CCC(Nc2nc3ccccc3n3nnnc23)CC1	KB-V1 cytotox 2.31µM, MCF10A rerep inconclusive
Cn1c(=O)c(C(=O)NC2CCCCCCC2)c(O)c2ccccc21	KB-V1 cytotox 21µM

Screening results as filed in PubChem BioAssay.
